# Measurements from PMC5540273 (PLoS ONE, 2017).
# Like-named read-outs stand apart in the source and are kept apart here.
# Experiments:
# GRK2 = system: T1, GRK2; conditions: concentration: 1 μM, replicates: in singlicate; n = 1
# T1 construct: gene ADRBK1
# GRK3 = system: T2, GRK3; conditions: concentration: 1 μM, replicates: in singlicate; n = 1
# T2 construct: gene ADRBK2
# GRK4 = conditions: concentration: 1 μM, replicates: in singlicate; n = 1
# GRK7 = conditions: concentration: 1 μM, replicates: in singlicate; n = 1
# GSK3A = conditions: concentration: 1 μM, replicates: in singlicate; n = 1
# GSK3B = conditions: n = 1
# HASPIN = system: T3, HASPIN; conditions: concentration: 1 μM, replicates: in singlicate; n = 1
# T3 construct: gene GSG2
# HCK = conditions: concentration: 1 μM, replicates: in singlicate; n = 1
# HIPK1 = conditions: concentration: 1 μM, replicates: in singlicate; n = 1
# HIPK2 = conditions: concentration: 1 μM, replicates: in singlicate; n = 1
# HIPK3 = conditions: concentration: 1 μM, replicates: in singlicate; n = 1
# HIPK4 = conditions: concentration: 1 μM, replicates: in singlicate; n = 1
# HPK1 = conditions: concentration: 1 μM, replicates: in singlicate; n = 1
# HUNK = conditions: concentration: 1 μM, replicates: in singlicate; n = 1
# ICK = conditions: concentration: 1 μM, replicates: in singlicate; n = 1
# IGF1R = conditions: concentration: 1 μM, replicates: in singlicate; n = 1
# IKK-alpha = system: T4, IKK-alpha; conditions: concentration: 1 μM, replicates: in singlicate; n = 1
# T4 construct: gene CHUK
# IKK-beta = system: T5, IKK-beta; conditions: concentration: 1 μM, replicates: in singlicate; n = 1
# T5 construct: gene IKBKB
# IKK-epsilon = system: T6, IKK-epsilon; conditions: concentration: 1 μM, replicates: in singlicate; n = 1
# T6 construct: gene IKBKE
# INSRR = conditions: concentration: 1 μM, replicates: in singlicate; n = 1
# [1] = concentration: 1 μM, replicates: in singlicate
# 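Note: KINOMEscan kinase panel screen.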
structure (smiles),measurement,setting,value
O=C(Nc1ccc2c(c1)OCO2)NC1CCN(c2ccnc(NCc3ccc(F)cc3)n2)CC1 [GSK1379859],%Inh,GRK2,0%
same,%Inh,GRK3,0%
same,%Inh,GRK4,0%
same,%Inh,GRK7,0%
same,%Inh,GSK3A,2%
same,%Inh,GSK3B; [1],8%
same,%Inh,HASPIN,0%
same,%Inh,HCK,0%
same,%Inh,HIPK1,0%
same,%Inh,HIPK2,0%
same,%Inh,HIPK3,9%
same,%Inh,HIPK4,0%
same,%Inh,HPK1,29%
same,%Inh,HUNK,1%
same,%Inh,ICK,0%
same,%Inh,IGF1R,0%
same,%Inh,IKK-alpha,0%
same,%Inh,IKK-beta,0%
same,%Inh,IKK-epsilon,11%
same,%Inh,INSRR,0%
Cc1ccc(-c2ccc3c(ccc4sc5c(c43)NC[C@@H](C)N=C5N(C)C)n2)cn1,%Inh,GRK2,0%
same,%Inh,GRK3,1%
same,%Inh,GRK4,0%
same,%Inh,GRK7,0%
same,%Inh,GSK3A,0%
same,%Inh,GSK3B; [1],0%
same,%Inh,HASPIN,23%
same,%Inh,HCK,14%
same,%Inh,HIPK1,0%
same,%Inh,HIPK2,0%
same,%Inh,HIPK3,0%
same,%Inh,HIPK4,9%
same,%Inh,HPK1,8%
same,%Inh,HUNK,5%
same,%Inh,ICK,0%
same,%Inh,IGF1R,0%
same,%Inh,IKK-alpha,11%
same,%Inh,IKK-beta,0%
same,%Inh,IKK-epsilon,0%
same,%Inh,INSRR,0%
COC(=O)c1c(-c2ccccc2)c2cc(Br)ccc2c(=O)n1Cc1ccc(NC(=O)CCC(=O)O)cc1,%Inh,GRK2,19%
same,%Inh,GRK3,8%
same,%Inh,GRK4,0%
same,%Inh,GRK7,31%
same,%Inh,GSK3A,0%
same,%Inh,GSK3B; [1],15%
same,%Inh,HASPIN,6%
same,%Inh,HCK,14%
same,%Inh,HIPK1,26%
same,%Inh,HIPK2,28%
same,%Inh,HIPK3,0%
same,%Inh,HIPK4,0%
same,%Inh,HPK1,0%
same,%Inh,HUNK,0%
same,%Inh,ICK,14%
same,%Inh,IGF1R,0%
same,%Inh,IKK-alpha,0%
same,%Inh,IKK-beta,0%
same,%Inh,IKK-epsilon,0%
same,%Inh,INSRR,13%
Nc1nccc2scc(-c3ccc4c(c3)CCN4C(=O)Cc3ccccc3)c12 [GSK2576924],%Inh,GRK2,4%
same,%Inh,GRK3,100%
same,%Inh,GRK4,0%
same,%Inh,GRK7,0%
same,%Inh,GSK3A,11%
same,%Inh,GSK3B; [1],2%
same,%Inh,HASPIN,0%
same,%Inh,HCK,0%
same,%Inh,HIPK1,0%
same,%Inh,HIPK2,0%
same,%Inh,HIPK3,11%
same,%Inh,HIPK4,0%
same,%Inh,HPK1,18%
same,%Inh,HUNK,0%
same,%Inh,ICK,0%
same,%Inh,IGF1R,1%
same,%Inh,IKK-alpha,0%
same,%Inh,IKK-beta,0%
same,%Inh,IKK-epsilon,12%
same,%Inh,INSRR,0%
Nc1n[nH]c2nnc(-c3ccccc3)c(-c3ccccc3)c12 [GW554060],%Inh,GRK2,0%
same,%Inh,GRK3,44%
same,%Inh,GRK4,6%
same,%Inh,GRK7,0%
same,%Inh,GSK3A,91%
same,%Inh,GSK3B; 1 µM,42%
same,%Inh,HASPIN,10%
same,%Inh,HCK,0%
same,%Inh,HIPK1,50%
same,%Inh,HIPK2,86%
same,%Inh,HIPK3,68%
same,%Inh,HIPK4,0%
same,%Inh,HPK1,27%
same,%Inh,HUNK,5%
same,%Inh,ICK,0%
same,%Inh,IGF1R,0%
same,%Inh,IKK-alpha,28%
same,%Inh,IKK-beta,0%
same,%Inh,IKK-epsilon,0%
same,%Inh,INSRR,0%
COc1cc(Nc2nccc(N3CCC(NC(=O)C4COc5ccccc5O4)C3)n2)cc(OC)c1OC (stereo not shown) [GSK1379761],%Inh,GRK2,0%
same,%Inh,GRK3,38%
same,%Inh,GRK4,0%
same,%Inh,GRK7,0%
same,%Inh,GSK3A,0%
same,%Inh,GSK3B; [1],3%
same,%Inh,HASPIN,55%
same,%Inh,HCK,0%
same,%Inh,HIPK1,0%
same,%Inh,HIPK2,0%
same,%Inh,HIPK3,0%
same,%Inh,HIPK4,0%
same,%Inh,HPK1,51%
same,%Inh,HUNK,30%
same,%Inh,ICK,0%
same,%Inh,IGF1R,0%
same,%Inh,IKK-alpha,21%
same,%Inh,IKK-beta,0%
same,%Inh,IKK-epsilon,0%
same,%Inh,INSRR,0%
CCC(=O)c1c(-c2ccccc2)c2cc(Cl)ccc2c(=O)n1Cc1cc(S(C)(=O)=O)n(CC(F)F)n1,%Inh,GRK2,0%
same,%Inh,GRK3,0%
same,%Inh,GRK4,4%
same,%Inh,GRK7,0%
same,%Inh,GSK3A,0%
same,%Inh,GSK3B; [1],0%
same,%Inh,HASPIN,26%
same,%Inh,HCK,0%
same,%Inh,HIPK1,25%
same,%Inh,HIPK2,0%
same,%Inh,HIPK3,0%
same,%Inh,HIPK4,0%
same,%Inh,HPK1,0%
same,%Inh,HUNK,3%
same,%Inh,ICK,0%
same,%Inh,IGF1R,10%
same,%Inh,IKK-alpha,0%
same,%Inh,IKK-beta,0%
same,%Inh,IKK-epsilon,0%
same,%Inh,INSRR,0%
Cc1nnc(-c2ccc3ncn(-c4ccc(S(C)=O)cc4)c3c2)o1 (stereo not shown),%Inh,GRK2,0%
same,%Inh,GRK3,0%
same,%Inh,GRK4,0%
same,%Inh,GRK7,0%
same,%Inh,GSK3A,74%
same,%Inh,GSK3B; [1],36%
same,%Inh,HASPIN,0%
same,%Inh,HCK,13%
same,%Inh,HIPK1,28%
same,%Inh,HIPK2,10%
same,%Inh,HIPK3,13%
same,%Inh,HIPK4,6%
same,%Inh,HPK1,0%
same,%Inh,HUNK,0%
same,%Inh,ICK,0%
same,%Inh,IGF1R,0%
same,%Inh,IKK-alpha,25%
same,%Inh,IKK-beta,7%
same,%Inh,IKK-epsilon,0%
same,%Inh,INSRR,0%
COc1cccc(C2=C(N(C)c3ccccc3)C(=O)NC2=O)c1 [SB-334865],%Inh,GRK2,0%
same,%Inh,GRK3,5%
same,%Inh,GRK4,0%
same,%Inh,GRK7,0%
same,%Inh,GSK3A,0%
same,%Inh,GSK3B; [1],24%
same,%Inh,HASPIN,2%
same,%Inh,HCK,0%
same,%Inh,HIPK1,0%
same,%Inh,HIPK2,0%
same,%Inh,HIPK3,25%
same,%Inh,HIPK4,0%
same,%Inh,HPK1,53%
same,%Inh,HUNK,9%
same,%Inh,ICK,0%
same,%Inh,IGF1R,12%
same,%Inh,IKK-alpha,0%
same,%Inh,IKK-beta,14%
same,%Inh,IKK-epsilon,3%
same,%Inh,INSRR,0%
Cl.c1ccc(Cn2cnc3cc(Nc4ncnc5ccccc45)ccc32)cc1 [GW272142],%Inh,GRK2,0%
same,%Inh,GRK3,50%
same,%Inh,GRK4,0%
same,%Inh,GRK7,0%
same,%Inh,GSK3A,0%
same,%Inh,GSK3B; [1],1%
same,%Inh,HASPIN,0%
same,%Inh,HCK,0%
same,%Inh,HIPK1,0%
same,%Inh,HIPK2,0%
same,%Inh,HIPK3,8%
same,%Inh,HIPK4,0%
same,%Inh,HPK1,36%
same,%Inh,HUNK,5%
same,%Inh,ICK,0%
same,%Inh,IGF1R,34%
same,%Inh,IKK-alpha,0%
same,%Inh,IKK-beta,12%
same,%Inh,IKK-epsilon,17%
same,%Inh,INSRR,36%
Nc1nc(-c2ccccc2F)c(-c2ccnc3ccccc23)s1 [GW560459],%Inh,GRK2,0%
same,%Inh,GRK3,50%
same,%Inh,GRK4,0%
same,%Inh,GRK7,0%
same,%Inh,GSK3A,3%
same,%Inh,GSK3B; [1],0%
same,%Inh,HASPIN,25%
same,%Inh,HCK,0%
same,%Inh,HIPK1,0%
same,%Inh,HIPK2,0%
same,%Inh,HIPK3,3%
same,%Inh,HIPK4,0%
same,%Inh,HPK1,7%
same,%Inh,HUNK,12%
same,%Inh,ICK,0%
same,%Inh,IGF1R,20%
same,%Inh,IKK-alpha,28%
same,%Inh,IKK-beta,9%
same,%Inh,IKK-epsilon,18%
same,%Inh,INSRR,0%
